Source: PubChem BioAssay
“And” between values parts separate entries of the source, which are not always exact repeats. Identical values can stand only once. Results filed as inconclusive are left out. The source made the active and inactive calls.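 How the source made its calls, unless noted: active means compounds whose cell count with miR-34 switched on is under 0.7 times the count with it off; inactive means the rest.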

What was measured:
[1] = liver-stage malaria parasite growth inhibition, primary screen, cell-based, HepG2, luciferase luminescence, HepG2 viability (AID 624349; in the data active means parasite load remaining mostly below about 12%, no sharp cut-off; inactive means mostly above about 10%;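 further: 100% = mean of DMSO negative control wells on the same plate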); settings: P. berghei liver stage in HepG2, luciferase luminescence, concentration not given here; parasite load remaining: stronger effect = lower value; viability: measured here: HepG2 viability without parasites
[2] = stimulators of nuclear beta-catenin in C2C12, primary screen, imaging, WNT3A-conditioned medium, mouse C2C12, NPC library (AID 1117326; in the data active means nuclear beta-catenin stimulation mostly above about 4.2%, no sharp cut-off; inactive means mostly below about 10%; further: reference of the scale not given here); settings: stronger effect = higher value
[3] = stimulators of insulin release from INS-1E, primary screen, cell-based, 5 mM glucose, NPC library (AID 1117329;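 active means compound raises insulin release from rat beta cells at 5 mM glucose, no numeric limit stated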; further: reference of the scale not given here); settings: rat INS-1E insulin secretion, at 10 µM, stronger effect = higher value
[4] = growth inhibition of GSK3B-pretreated HCT116 cells – cell-based, CellTiter-Glo, 0.2 to 20 µM (AID 1117336;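 active means compounds lowering colon cancer cell viability after pretreatment blocking the GSK3B kinase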); settings: HCT116 viability after GSK3B inhibitor, at 20 µM, stronger effect = higher value
[5] = inhibition of endothelial tube formation, primary screen, imaging, VEGF stimulated, CD31 staining, tube area, NPC library (AID 1117340;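 active means compound that reduces growth-factor-driven endothelial tube area in a mixed cell culture, no cutoff stated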); settings: VEGF-stimulated ADSC/ECFC co-culture, at 10 µM, stronger effect = higher value
[6] = glucagon-like peptide 1 release enhancers, primary assay, NCI-H716 cell line, NPC library (AID 1117341;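 active means compound raises GLP1 secretion from the human gut endocrine cells, with no numeric limit stated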; further: reference of the scale not given here); settings: NCI-H716 cells, at 10 µM, stronger effect = higher value
[7] = HCT116 colon cancer cell growth inhibition, primary screen, CellTiter-Glo luminescence, NPC library (AID 1117342;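 active means compounds that lower survival of HCT116 colon cancer cells in the luminescence readout, no numeric limit stated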); settings: at 20 µM (top of the series)
[8] = CellTiter-Glo luminescent readout of SW480 viability loss, NPC library primary (AID 1117343;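 active means compounds that lower viability of the colon cancer cells in the luminescence readout, with no numeric limit stated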); settings: CellTiter-Glo luminescence; at 20 µM (top of the series) unless noted
[9] = decreased DLD-1 cellular survival, CellTiter-Glo luminescent readout, NPC compound collection, primary HTS (AID 1117346;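 active means compounds that lower survival of DLD-1 colon cancer cells in the luminescence readout, no cutoff given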); settings: DLD-1 viability, CellTiter-Glo luminescence; at 20 µM (top of the series)
[10] = system: Aerobactin synthetase IucA (Klebsiella pneumoniae); test: IucA aerobactin synthetase inhibitors, biochemical, Tocris library, absorbance (AID 1345561; call rule not given here;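 further: 100% = enzyme without compound and 0% = no enzyme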); settings: purified IucA enzyme assay, absorbance (OD) read-out; stronger effect = lower value;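 tested at 8 µM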
[11] = sensitizers of A549 cells to miR-34 induction, primary screen, imaging, A549 dox-inducible miR-34, nuclei and caspase counts (AID 1347080); settings: A549 miR-34 inducible, Hoechst nuclei count, 48 h
[12] = survival rescue of mitochondrial mutant cells in low glucose, primary screen, MELAS cybrids, Rieske KO mouse fibroblasts, CellTiter-Glo (AID 1508586;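 active means mean z-score across replicates of 1.96 or higher in either the MELAS or the Rieske mutant cell line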;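 further: z relative to plate mean and SD of compound and empty wells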)
[13] = viability rescue of complex I mutant cybrids, primary screen, cell-based, galactose medium, ATP luminescence (AID 1645843;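 active means z-score of at least 1.8 in each of two replicates, scored against plate mean and spread of sample wells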;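 further: positive z means more ATP and so rescue of galactose-driven cybrid death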); settings: complex I mutant cybrid cells, 72 h, stronger effect = higher value
[14] = SU-DIPG-VI glioma cell viability, MIPE4.0 library, CellTiter-Glo luminescence, qHTS (AID 1347066; cut-off not given, nearly all actives have AC50 up to about 30 µM;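 further: cells exposed to compound for 48 hours before readout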); settings: CellTiter-Glo ATP luminescence
[15] = SU-DIPG-XXV glioma cell viability, MIPE5.0 library, qHTS (AID 1347068; cut-off not given, nearly all actives have IC50 up to about 30 µM)
[16] = stronger effect = lower value, cell number ratio, induced over uninduced
[17] = measured here: relative caspase fold change +Dox/-Dox
[18] = measured here: total cells with miR-34 induction, stronger effect = lower value
[19] = measured here: total cells without miR-34 induction

## CN=C(NC#N)NCCSCc1csc(N=C(N)N)n1
[1]
  parasite load remaining: 42.8% (inactive)
  viability: 132%
[2]; at 10 µM
  nuclear beta-catenin stimulation: -0.6% (inactive)
[2]; stimulation, at 2 µM
  nuclear beta-catenin stimulation: -1.8%
[3]
  insulin secretion stimulation: 0.3% (inactive)
[4]
  viability decrease: 5.8% (inactive)
[5]
  tube area decrease: 14.5% (inactive)
[6]
  GLP1 secretion stimulation: 0% (inactive)
[7]
  inhibition of viability: -2.7% (inactive)
[8]
  viability decrease (inhibition): -14.2% (inactive)
[9]
  viability decrease (inhibition): -5.4% (inactive)
[10]
  remaining activity: 91.8% (inactive)
[11]; [16]
  fold change: 0.914 (inactive) and 0.897 (inactive)
[11]; [17]
  fold change: 0.888 and 0.977
[11]; [18]
  cell count: 8420 and 9980
[11]; [19]
  cell count: 9210 and 11100
[12]; MELAS cybrid survival, CellTiter-Glo 48 h, stronger effect = higher value
  z-score: -0.55 (inactive)
[12]; Rieske KO mouse fibroblast survival, CellTiter-Glo 72 h
  z-score: -0.51
[13]
  z-score: 0.35 (inactive) and 0.345 (inactive)

## COc1cc2c(cc1OC)[C@@H]1CC(=O)[C@@H](CC(C)C)CN1CC2
[2]; at 10 µM
  nuclear beta-catenin stimulation: 0.6% (inactive)
[2]; stimulation, at 2 µM
  nuclear beta-catenin stimulation: 0.1%
[3]
  insulin secretion stimulation: -1.9% (inactive)
[4]
  viability decrease: -9.4% (inactive)
[5]
  tube area decrease: -10% (inactive)
[6]
  GLP1 secretion stimulation: -2.7% (inactive)
[7]
  inhibition of viability: 21.4% (inactive)
[8]
  viability decrease (inhibition): 2.6% (inactive)
[9]
  viability decrease (inhibition): 5.2% (inactive)
[10]
  remaining activity: 81.5% (inactive)
[11]; [16]
  fold change: 0.993 (inactive)
[11]; [17]
  fold change: 1.02
[11]; [18]
  cell count: 8740
[11]; [19]
  cell count: 8800
[13]
  z-score: 0.105 (inactive)

## COP(=O)(OC)OC(c1ccc(Cl)cc1)P(=O)(OC)OC (stereo unspecified)
[2]; at 10 µM
  nuclear beta-catenin stimulation: -1.5% (inactive)
[2]; stimulation, at 2 µM
  nuclear beta-catenin stimulation: 1.2%
[3]
  insulin secretion stimulation: 1.8% (inactive)
[4]
  viability decrease: -3.65% (inactive)
[5]
  tube area decrease: -20.8% (inactive)
[6]
  GLP1 secretion stimulation: 1.3% (inactive)
[7]
  inhibition of viability: -20.4% (inactive)
[8]
  viability decrease (inhibition): -1% (inactive)
[9]
  viability decrease (inhibition): 1.6% (inactive)
[10]
  remaining activity: 122% (inactive)
[11]; [16]
  fold change: 0.979 (inactive)
[11]; [17]
  fold change: 1.41
[11]; [18]
  cell count: 8810
[11]; [19]
  cell count: 8990
[13]
  z-score: -0.085 (inactive)

## O=c1[nH]c2cc(C(F)(F)F)c(N3CCOCC3)cc2n(CP(=O)(O)O)c1=O
[2]; at 10 µM
  nuclear beta-catenin stimulation: 1.2% (inactive)
[2]; stimulation, at 2 µM
  nuclear beta-catenin stimulation: -0.5%
[3]
  insulin secretion stimulation: 0.85% (inactive)
[4]
  viability decrease: 17.9% (inactive)
[5]
  tube area decrease: -10.1% (inactive)
[6]
  GLP1 secretion stimulation: 1% (inactive)
[7]
  inhibition of viability: 6.1% (inactive)
[8]
  viability decrease (inhibition): -13.4% (inactive)
[9]
  viability decrease (inhibition): 1.2% (inactive)
[10]
  remaining activity: 126% (inactive)
[11]; [16]
  fold change: 0.942 (inactive)
[11]; [17]
  fold change: 1.52
[11]; [18]
  cell count: 9280
[11]; [19]
  cell count: 9850
[13]
  z-score: 0.07 (inactive)

## CC1(CN2CCC(n3c(=O)[nH]c4ccccc43)CC2)OCc2ccccc2-n2cccc21 (stereo unspecified)
[2]; at 10 µM
  nuclear beta-catenin stimulation: 2.3% (inactive)
[2]; stimulation, at 2 µM
  nuclear beta-catenin stimulation: 2%
[3]
  insulin secretion stimulation: -3.4% (inactive)
[4]
  viability decrease: 78.6% (active)
[5]
  tube area decrease: 7.2% (inactive)
[6]
  GLP1 secretion stimulation: 3.3% (inactive)
[7]
  inhibition of viability: 113% (active)
[8]
  viability decrease (inhibition): 146% (active)
[9]
  viability decrease (inhibition): 101% (active)
[10]
  remaining activity: 97.5% (inactive)
[14]
  outcome: inactive
[15]
  outcome: inactive
[11]; [16]
  fold change: 0.899 (inactive)
[11]; [17]
  fold change: 1.14
[11]; [18]
  cell count: 6010
[11]; [19]
  cell count: 6680
[13]
  z-score: -0.665 (inactive)
